Peg3 imprint: qHTS Assay for Compounds that Induce Erasure of Genomic Imprints; Potency, µM (top dose mostly 60.7 µM), most hits filed as activators; actives 0.02% (n = 110,000); mouse ES Peg3-LacZ reporter, beta-gal luminescence, 40 h; AID 1948, 2009
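Each well holds 300 Peg3LacZ-Neo (maternal) female ES cells incubated 40 h at 37C, 5% CO2. LacZ is measured by BetaGlo luminescence, with AC50 and maximum efficacy derived from dose-response curves.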
IkB sig inh: IkB Signaling; ABC-DLBCL IkBa-CBG/CBR dual luciferase ratio, 4 h; response scale: scaled: untreated 0%, proteasome inhibitor 100%; Potency, µM (highest dose often 57.1 µM); actives 0.04% (n = 110,000); active = well fitted curve in the direction sought with a large enough effect in the signal ratio, not every such curve was filed as active; inconclusive = small, poorly fitted or top-dose-only effect, or a change in a side signal; the % refers to the signal ratio;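 also: the direction sought is a rising ratio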
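In this assay, an IκBα–CBG68 fusion accumulates when IKK-driven degradation is blocked; native CBR normalizes for cell number. OCI-Ly3 cells were treated 4 h with compound and doxycycline, then green and red light read after Chroma-Glo addition.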
p53ts 39C kill: qHTS Screen for Compounds that Selectively Target Cancer Cells with p53 Mutations: Cytotoxicity of p53ts Cells at the Nonpermissive Temperature | H1299-p53A138V viability at 39C, ATP luminescence, 24 h | Potency, µM (highest dose often 46.1 µM), usual class: cytotoxic | actives 1.5% (n = 130,000); also: nearly all actives have a fitted effect of over 55% in size
p53ts 32C kill: qHTS Screen for Compounds that Selectively Target Cancer Cells with p53 Mutations: Cytotoxicity of p53ts Cells at the Permissive Temperature | Potency, µM (series often up to 46.1 µM), hits mostly cytotoxic | actives 0.93% (n = 130,000) | H1299-p53A138V at 32C, ATP luminescence viability, 24 h; also: nearly all actives have a fitted effect of over 55% in size
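ATP-content luminescence (ATPlite) read-out after 24 h compound exposure at 32C in H1299-p53A138V cells (600/well). Tested up to 46 uM. Normalized to DMSO (0%) and 100 uM tamoxifen (100% killing); Hill-fit AC50.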
CRE-bla Fsk: Cell signaling CRE-BLA (Fsk stim) | CHO CRE-bla reporter (cAMP response element driving beta-lactamase), forskolin EC10, beta-lactamase ratio | actives 2.5% (n = 71,000) | AID 662, 2007 | Potency, µM (titrated, usually from 38.2 µM), usual class: activators; active = well fitted activation curve with a large enough effect in the signal ratio, with a control signal flat, not every such curve was filed as active; inconclusive = small, poorly fitted or top-dose-only effect, or effect the other way, or a change in a side signal; the % refers to the signal ratio
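Cells were plated overnight at 37 °C, exposed to compound titrations plus EC10 NKH 477 for 3 h, then given CCF4 dye for 2 h at room temperature. Blue/green (460/530 nm) ratio was converted to %Activity and AC50 values calculated.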
Numbers stand for hits; . = inactive; ? = inconclusive; / = no result shown; ! = not active in a repeat; [ ] = another dose, or the depositor's remark. An excerpt weighted towards active compounds, which were near 3% of everything screened. Unless noted, calls follow the shape of the dose curve; as a rule, active = well fitted curve in the direction sought with a large enough effect; inconclusive = small, poorly fitted or top-dose-only effect, or another doubt; inactive = no such curve, though single readings can be large; an effect the other way counts as inactive or inconclusive.

SMILES	Peg3 imprint	IkB sig inh	p53ts 39C kill	p53ts 32C kill	CRE-bla Fsk
Cc1c(S(=O)(=O)Nc2cccc(Cl)c2)c(=O)n(C)c(=O)n1C	.	.	.	.	2µM
C=CCN1CC[C@@]23CCCC[C@@H]2[C@@H]1Cc1ccc(O)cc13	/	.	.	.	.
NC(=O)CI	.	.	5µM	6.3µM	.
COc1ccc2c(c1)-c1nc(NC(=O)c3ccc(Cl)cc3)sc1CC2	.[10.9 µM]	.	10µM	?	/
C[C@@H](Cc1ccc2c(c1)OC(C(=O)O)(C(=O)O)O2)NC[C@H](O)c1cccc(Cl)c1	/	.	.	.	.
CNc1ccc2oc(C[C@H]3O[C@]4(CC[C@H]3C)O[C@H]([C@H](C)C(=O)c3ccc[nH]3)[C@H](C)C[C@H]4C)nc2c1C(=O)O	.	?	3.2µM	4µM	?
CN1C[C@@H](CNC(=O)OCc2ccccc2)C[C@H]2c3cccc4c3c(cn4C)C[C@@H]21	/	.	/	/	.
NC1=NC([S][Hg][c]2ccc(N)cc2)c2ncn([C@@H]3O[C@H](CO)[C@@H](O)[C@@H]3O)c2N1 (stereo partly specified)	.[10.9 µM]	/	/	/	/
CC(C)=CCCC1(C)C=Cc2c(O)c3c(c(CC=C(C)C)c2O1)OC12C(=CC4CC1C(C)(C)OC2(C/C=C(/C)C(=O)O)C4=O)C3=O (stereo unspecified)	.	/	6.3µM	4µM	/
Cc1ccc2nc(N3CCC(C(=O)N4CCC5(CC4)OCCO5)CC3)sc2c1	/	/	.	.	/
CCN(CC)c1ncnc2c1ncn2[C@@H]1O[C@@H](COP(=O)(O)OP(=O)(O)C(Br)(Br)P(=O)(O)O)[C@H](O)[C@@H]1O	/	.	.	.	.
CCC(C)C(=O)c1c(O)c(C)c2oc3c(C)c(O)c(C(=O)C(C)CC)c(O)c3c2c1O (stereo unspecified)	.	/	13µM	13µM	/
CCNc1nc(Cl)nc(NC(C)C)n1	.	.	.	.[1.84 µM]	7.9µM
CC[n+]1c(-c2ccccc2)c2cc(N)ccc2c2ccc(N)cc21	.	?	2.5µM	4µM!	.
CCn1nc(-c2cccs2)nc2c(=O)n(C)c(=O)nc1-2	.	?	4µM	2µM	?
O=C1C[C@@H]2OCC=C3CN4CC[C@]56c7ccccc7N1[C@H]5[C@@H]2[C@H]3C[C@@H]46	/	.[11.4 µM]	/	/	?
NCCc1c[nH]c2ccccc12	.	.	.	.	?
CN[C@@H]1C[C@@H](c2ccc(Cl)c(Cl)c2)c2ccccc21	.	.	13µM	20µM	.
N[C@H](Cc1c[nH]c2ccccc12)P(=O)(O)O	0.63µM	.[11.4 µM]	.[9.22 µM]	.[9.22 µM]	.[7.6 µM]
CCOC(=O)c1ccc(N2C(=O)c3n[nH]c(-c4cccs4)c3C2c2ccc(C(C)(C)C)cc2)cc1 (stereo unspecified)	.[10.9 µM]	?	16µM	?	/
CC1=C2[C@@H]3OC(=O)[C@H](C)[C@H]3CC[C@@]2(C)C=CC1=O	/	.[11.4 µM]	/	/	.
C(=C/c1ccccc1)/CN1CCN(CCOC(c2ccccc2)c2ccccc2)CC1	.	?	32µM	.	?
COc1ccc(C(=O)Nc2ccc(Cl)cc2C(=O)c2ccccc2)c(OC)c1	.[10.9 µM]	?	.	.	/
C[CH2][Hg][S]c1ccccc1C(=O)O	.	/	1.3µM	1µM	/
Cn1cc(C(=O)N2CCC3(CC2)OCCO3)c2c3ccccc3n(C)c2c1=O	.	.	.	.	?
NC(=O)CN1C[C@@H](O)CC1=O	/	.	.	.	.
CCC(=NC1CC1)c1c(O)n(C2CCCCC2)c(=O)[nH]c1=O	.	.	.	.	10µM
O=S(=O)(NCCO)c1cc[c]([Sb])cc1	.[10.9 µM]	/	/	/	/
CCC(=NCc1cccnc1)c1c(O)n(Cc2ccccc2)c(=O)[nH]c1=O	.	.	.	.	1.6µM

Bioassay records from PubChem BioAssay.
